Screening results (PubChem)
Most compounds without a hit are left out; they make up all but 2.1% or so of the library.
c-Myc SMM – binds human c-Myc on microarray; P01106; calls only; AID 624141; small molecule microarray, His-c-Myc binding, anti-His fluorescence; 17,000 tested, 1.5% active;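 active means spot fluorescence over background with P-value below 7% in all four replicate spots, showing protein binding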;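 further: score is binary with 100 for all four spots passing and 0 otherwise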
NFkB SMM – binders of human NF-kappa-B p105 | 17,000 tested, 1.3% active | calls only | AID 624139 | Small molecule microarray, anti-His fluorescence binding | P19838;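 active means spot fluorescence over background significantly raised, with a chance value under 7% in all four replicate spots of the compound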;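 further: probe protein is his-tagged human p50 processed subunit at 1 µg/ml; raw spot fluorescence signals with no normalization applied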
STAT3 binder – STAT3 (human) binding; Small molecule microarray, His-STAT3 binding, anti-His fluorescence; calls only; 17,000 tested, 0.2% active;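 active means compounds whose four printed spots each show fluorescence over background unusually high for their array block, chance value under 7%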
Target sequence (P40763 whole entry, looked up): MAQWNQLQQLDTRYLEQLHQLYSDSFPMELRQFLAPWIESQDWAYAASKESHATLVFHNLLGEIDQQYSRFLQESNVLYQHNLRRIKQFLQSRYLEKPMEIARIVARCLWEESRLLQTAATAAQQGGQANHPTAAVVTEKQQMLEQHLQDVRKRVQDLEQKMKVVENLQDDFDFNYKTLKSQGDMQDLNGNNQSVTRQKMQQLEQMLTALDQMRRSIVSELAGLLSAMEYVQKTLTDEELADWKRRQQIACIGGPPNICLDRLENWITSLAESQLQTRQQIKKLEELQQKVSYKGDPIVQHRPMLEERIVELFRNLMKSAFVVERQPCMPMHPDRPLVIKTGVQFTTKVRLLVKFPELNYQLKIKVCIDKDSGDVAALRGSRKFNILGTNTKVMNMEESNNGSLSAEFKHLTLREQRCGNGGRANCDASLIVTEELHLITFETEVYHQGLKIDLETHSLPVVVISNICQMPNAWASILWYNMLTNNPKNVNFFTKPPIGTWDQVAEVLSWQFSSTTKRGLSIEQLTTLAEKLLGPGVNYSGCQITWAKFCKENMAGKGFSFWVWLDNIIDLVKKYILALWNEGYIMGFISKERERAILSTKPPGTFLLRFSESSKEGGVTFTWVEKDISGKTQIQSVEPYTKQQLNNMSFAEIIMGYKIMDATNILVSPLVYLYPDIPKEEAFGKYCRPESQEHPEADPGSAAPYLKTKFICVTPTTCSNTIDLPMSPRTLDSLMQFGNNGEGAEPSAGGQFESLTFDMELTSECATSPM
p53 mut binder – mutant p53 (human) binding. small molecule microarray binding, anti-GST fluorescence. calls only. 17,000 tested, 0.4% active;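 active means compounds whose four printed spots each glow above background more than chance allows, each with a p-value under 7%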
The depositor's hits bear a star; i = inactive; + = active, no number.

SMILES	c-Myc SMM	NFkB SMM	STAT3 binder	p53 mut binder
Cc1nn(CC(=O)Nc2ccc3c(c2)nc(CN2CCCC2)n3C)c(=O)c2ccccc12	+	i	i	+
CC(=O)CCc1ccc(Oc2ccc(C(F)(F)F)cn2)cc1	i	i	i	i
Cc1ccc(OCC(=O)N(c2ccccn2)C2CCCCC2)c(C)c1	i	i	i	i
COCCOC(=O)N1C(=O)[C@@]2(c3cc(C#CCC(C(=O)OC)C(=O)OC)ccc31)[C@H](c1ccc(OCCO)cc1)N1[C@H](c3ccccc3)[C@H](c3ccccc3)OC(=O)[C@H]1[C@@H]2C(=O)N1CCN(c2ncccn2)CC1	i	+	i	i
C[C@@H]1CCCCO[C@@H](CN(C)C(=O)Nc2cccc3ccccc23)[C@H](C)CN([C@@H](C)CO)C(=O)c2cc(NC(=O)c3ccncc3)ccc2O1	+	+	i	i
CCc1ccc(OCC(=O)Nc2ccccc2C(N)=O)c(Br)c1	i	i	i	i
O=C1O[C@@H](c2ccccc2)[C@@H](c2ccccc2)N2[C@@H](c3ccc(OCCO)cc3)[C@]3(C(=O)Nc4ccc(C#CCCO)cc43)[C@@H](C(=O)N3CCCCCCC3)[C@H]12	i	i	i	i
CC(C)NC(=O)N(C)C[C@H]1OCCCC[C@@H](C)Oc2ccc(NC(=O)c3ccncc3)cc2C(=O)N([C@@H](C)CO)C[C@H]1C	i	+	i	i
C=CCOC(=O)[C@H]1[C@@H]2C(=O)O[C@@H](c3ccccc3)[C@@H](c3ccccc3)N2[C@@H](c2ccc(OCCOC(=O)[C@H]3C[C@H]4C(=O)N5CCC[C@H]5C(=O)N4[C@H]3c3ccc(O)cc3)cc2)[C@]12C(=O)Nc1ccccc12	i	+	i	i
CC(C)NC(=O)N(C)C[C@@H]1OCCCC[C@H](C)Oc2ccc(NC(=O)Nc3cccc4ccccc34)cc2C(=O)N([C@@H](C)CO)C[C@H]1C	i	i	i	i
Cc1ccc(-c2cc3ccccn3c2C(=O)CSc2nnc(C)s2)cc1	+	i	i	i
O=C(O)CSc1c[nH]c2ccccc12	+	i	i	i
COc1cc(CO)cc(Br)c1OCc1cccc([N+](=O)[O-])c1	i	i	i	i
Cc1ccc(-c2nc(S(=O)(=O)c3ccc(F)cc3)c(SCC(N)=O)o2)cc1	i	i	i	i
C=CCn1c(SCC(=O)O)nnc1-c1cccc(C)c1	+	i	i	i
CC(=O)Nc1cccc(NC(=O)c2cc(-c3ccccn3)nc3ccc(Cl)cc23)c1	i	i	i	i
C[C@@H]1CN([C@@H](C)CO)C(=O)c2cc(NC(=O)Nc3ccc(F)cc3)ccc2O[C@@H](C)CCCCO[C@H]1CN(C)C(=O)Nc1cccc2ccccc12	i	i	i	i
COc1cc2c(cc1OC)CN(C(=O)[C@H]1[C@@H]3C(=O)O[C@@H](c4ccccc4)[C@@H](c4ccccc4)N3[C@@H](c3ccc(OCCO)cc3)[C@]13C(=O)Nc1ccc(C#CC4=CCCCC4)cc13)CC2	i	+	i	i
C[C@@H]1CN([C@H](C)CO)C(=O)c2cc(NC(=O)Nc3ccc4c(c3)OCO4)ccc2O[C@@H]1CN(C)CC1CCCCC1	i	i	i	+
COC(=O)[C@@H](O)[C@H]1[C@@]2(C)C[C@]3(O)C4[C@@H](O[C@]56CC(=O)O[C@@H](c7ccoc7)[C@@]5(C)CCC([C@]46O)[C@]13C)[C@H]2O (stereo partly drawn)	i	i	i	i
COC(=O)c1c(NC(=O)CC2Nc3cccc4cccc(c34)NC2=O)sc(C)c1C (stereo not drawn)	+	i	i	i
C=CCNC(=O)[C@H]1[C@@H]2C(=O)O[C@@H](c3ccccc3)[C@@H](c3ccccc3)N2[C@@H](c2ccccc2OCCO)[C@]12C(=O)Nc1ccccc12	i	i	i	i
CCOc1ncnc2ccc(Br)cc12	i	i	i	i
C[C@H](CO)N1C[C@H](C)[C@H](CN(C)S(=O)(=O)c2ccccc2)Oc2ncc(C#Cc3ccc(C(F)(F)F)cc3)cc2C1=O	+	i	i	i
C[C@@H]1O[C@@H](O[C@H]2CC[C@@]3(C)C(CC[C@]4(C)C3CC=C3C5CC(C)(C)CC[C@]5(C(=O)O[C@@H]5O[C@H](CO)[C@@H](O)[C@H](O)[C@H]5O)CC[C@]34C(=O)O)C2(C)C)[C@H](O)[C@H](O)[C@H]1O (stereo partly drawn)	i	i	i	i
O=C1O[C@H](c2ccccc2)[C@H](c2ccccc2)N2[C@H]1[C@@H](C(=O)N1CCCCCCC1)[C@]1(C(=O)Nc3ccc(C#CC4(O)CCCCCC4)cc31)[C@H]2c1ccc(OCCO)cc1	+	+	i	+
COc1c(C=O)c(O)cc2c1C(=O)c1ccccc1C2=O	+	i	i	i
Cc1ccc(S(=O)(=O)N2CCC[C@H]2Cn2cc(CN3C(=O)COC[C@H]3c3ccccc3)nn2)cc1	i	i	i	+
C=C1C(=O)O[C@@H]2C3=C(C)CC[C@]34O[C@@H](C[C@@H]4C)[C@H]12	i	i	i	i
